# “And” between values parts separate entries of the source, which are not always exact repeats. Equal entries are not always repeated. This is part of a sample that, as a whole, favours compounds with a hit. Of some 83,000 tested, about 20% had one in any assay.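 Cells were grown in 96-well plates and exposed to the test compound at a single concentration for 48 hours; results are reported as percent growth, with values below 10 considered active.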 Unmarked numbers belong to inactive results. The source made the active and inactive calls.
# Test system: SK-MEL-2 melanoma
# Assay: NCI-60 one-dose screen, 48 h (100 = growth as untreated, 0 = no growth, -100 = all killed)
# Conditions: 100 µM
row,SMILES,growth
1,COc1ccc(C(=O)/C=C/c2ccc(OCc3cccc(C(F)(F)F)c3)c(OC)c2)cc1OC,32.6%
2,CCN(Cc1ccccc1)c1ccc(/C=C2\COc3ccccc3C2=O)cc1,21.8%
3,COc1ccc(C(=O)/C=C/c2ccc(OCc3ccc(Cl)cc3)cc2)cc1OC,48.5%
4,CC(=O)/C=C/c1ccc(OCc2ccc(C(C)(C)C)cc2)cc1,-21.6% (active)
5,O=C(/C=C/c1cccc(Oc2ccc(Cl)cc2)c1)c1ccccc1,-59.8% (active)
6,CC(=O)/C=C/c1ccc(OCc2ccc(Cl)cc2)cc1,4.19% (active)
7,CC(=O)/C=C/c1ccc(N(CCO)Cc2ccc(C(C)(C)C)cc2)cc1,-75.2% (active)
8,CC(=O)/C=C/c1ccc(N(C)Cc2ccc(C(C)(C)C)cc2)cc1,-69.2% (active)

# Test system: EKVX NSCLC
# Assay: as above
# Conditions: 10 µM
row,SMILES,growth [%]
1,COc1ccc(C(=O)/C=C/c2ccc(OCc3cccc(C(F)(F)F)c3)c(OC)c2)cc1OC,114
2,CCN(Cc1ccccc1)c1ccc(/C=C2\COc3ccccc3C2=O)cc1,102
3,COc1ccc(C(=O)/C=C/c2ccc(OCc3ccc(Cl)cc3)cc2)cc1OC,109
4,CC(=O)/C=C/c1ccc(OCc2ccc(C(C)(C)C)cc2)cc1,95.1
5,O=C(/C=C/c1cccc(Oc2ccc(Cl)cc2)c1)c1ccccc1,110
6,CC(=O)/C=C/c1ccc(OCc2ccc(Cl)cc2)cc1,116
7,CC(=O)/C=C/c1ccc(N(CCO)Cc2ccc(C(C)(C)C)cc2)cc1,57.4
8,CC(=O)/C=C/c1ccc(N(C)Cc2ccc(C(C)(C)C)cc2)cc1,106

# Same assay, conditions: 10 µM unless noted
row,SMILES,growth
1,CN(C)CCCn1c2nc(=O)[nH]c(=O)c-2nc2cc(Cl)c(Cl)cc21,103%
2,C=C(CNCCc1ccc(O)cc1)[C@@H]1CC[C@]2(CO)CC[C@]3(C)[C@H](CC[C@@H]4[C@@]5(C)CCC(NCCc6ccc(O)cc6)C(C)(C)[C@@H]5CC[C@]43C)[C@@H]12 (stereo not given in full),-85.7% (active)
3,O=C1/C(=C/c2cn(-c3ccccc3)nc2-c2ccccc2)SC(=S)N1c1ccc(Cl)cc1,81.9%
4,CCCNNC(=O)/C=C/c1ccc(CNCCc2c(C)[nH]c3ccccc23)cc1,50.4% [2.5 µM]
5,C=CCNC(=O)Cc1c(-c2ccc(OC)cc2)oc2c(OC)c3c(c(OC)c12)OCO3,107%
6,CC1=C2[C@@H](CC1)[C@]1(C)O[C@@](C(C)C)(C[C@H]1OC(=O)CO)[C@H]2OC(=O)C1CC1c1ccccc1 (stereo not given in full),93.8%
7,O=C([C@H]1C[C@H]1c1ccc(S(F)(F)(F)(F)F)cc1)N1CCN(c2cc(Cl)ccc2C(F)(F)F)CC1,91.9%
8,O=C(Cc1ccc(F)cc1)c1ccccc1,113%
9,COc1cc2cc(NCc3ccncc3)nc(C)c2cc1OC,96.3%
10,CN1Cn2c(ccc2C(F)(F)F)C(=O)CS1(=O)=O,99.2%
11,O=C1C=C(Nc2ccccc2)c2ncccc2C1=O,-85.3% (active)
12,C=C1C(=O)O[C@H]2[C@H]1CC/C(COC(=O)NCc1ccc(Cn3c(=O)sn(CCCI)c3=O)cc1)=C\CC[C@@]1(C)O[C@@H]21,91.7%
13,COc1ccc(Cn2cc(C(=O)Nc3cccnc3Nc3ccccc3)nn2)cc1,92.8%
14,NNCCc1ccccc1,101% and 86.2%
15,CCN(CC)CC#CCOC(=O)[C@]1(C)CCC[C@]2(C)c3ccc(C(C)C)cc3CC[C@@H]12,86.6%
16,COc1cc2c(cc1OCCCOC1=C=C=C(c3ccc4c(c3)c3cc(-c5ccc(OCCCOc6cc7c(cc6OC)C(=O)N6CCC[C@H]6C=N7)cc5)ccc3n4S(=O)(=O)c3ccc(C)cc3)C=C1)N=C[C@@H]1CCCN1C2=O,94.5%
17,O=C(CCl)N(O)c1ccc(/C=C/c2ccccc2)cc1,81.7%
18,COc1cc(/C=C/C(=O)c2ccc(NC(=O)CSc3nnc(-c4cc(-c5ccccc5)nc5ccccc45)n3-c3ccccc3)cc2)cc(OC)c1OC,84.9%
19,Nc1[nH]nc(Nc2ccccc2)c1-c1nc2ccccc2s1,19%
20,C[C@]12CCc3c(ccc4cc(O)ccc34)[C@@H]1C[C@H](O)[C@@H]2O,74.7%
21,Cn1cc(-c2csc(-c3cn(CCOC(N)=O)c4ccccc34)n2)c2cccnc21,68.7%
22,C=C(CN1CC=CCC1)[C@@H]1CC[C@]2(COC(C)=O)CC[C@]3(C)[C@H](CC[C@@H]4[C@@]5(C)CC[C@H](O)C(C)(C)[C@@H]5CC[C@]43C)[C@@H]12,109%
23,C/C=C(/C)C(=O)O[C@@H]1CC(C)(C)CC2C34OC(=O)[C@@]21CC[C@@]3(C)[C@]1(C)CCC2C(C)(C)C(=O)CC[C@]2(C)C1C[C@@H]4Cl (stereo not given in full),92%
24,CC1=CC=C(NC(=O)/C=C/c2ccccc2)CC1Nc1nccc(-c2cccnc2)n1 (stereo not given),67.4%
25,COc1ccc(-c2[nH]c3ccccc3c2-c2ccc(OC)cc2)cc1,73.8%
26,CC[C@]12CN3CCc4c([nH]c5ccccc45)[C@@](C(=O)OC)(c4cc5c(cc4OC)N(C)[C@H]4[C@@](O)(C(=O)OC)[C@H](OC(C)=O)[C@]6(CC)C=CCN7CC[C@]54[C@@H]76)CC(C3)[C@H]1O2 (stereo not given in full),28.4%
27,CCCCC1=C(Br)C(=O)c2nc(C)ccc2C1=O,92.7%
28,Nc1ncc(-c2ccc3ncnc(N4CCc5ccc(Cl)cc54)c3c2)cc1C(F)(F)F,6.87% (active)
29,COc1ccc(-c2nnc3n(C)c(=O)c4ccccc4n23)cc1O,97.5%
